Source: PubChem (Broad Institute)
This excerpt belongs to a sample that is enriched for hits.
Tg IFNy HTS – T. gondii growth inhibition with IFN-gamma, primary screen, cell-based; Toxoplasma gondii growth in IFN-gamma-treated host cells; stronger effect = lower value; hit rate 3.8% among 69,000; activity change, negative = inhibition, % (test concentration not listed); in the data active = activity change below about -70%, passing the limit was not always enough;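 also: host cells are HeLa cells infected with Toxoplasma gondii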
The depositor's hits bear a star; i = inactive; ! = a repeat was not active.

SMILES | Tg IFNy HTS
Cc1ccc(Cc2c(C)[nH]n(-c3nc4ccccc4[nH]3)c2=O)cc1 | -98*
COc1ccc(CN2CCc3nc(N4CCOCC4)nc(NC4CC4)c3C2)cc1 | 0
CO[C@H]1CN(C)C(=O)c2ccc(NC(=O)Nc3cc(F)ccc3F)cc2OC[C@@H](C)N(C(=O)c2ccccn2)C[C@@H]1C | -88*
COc1ccc(C)cc1NC(=O)C(=O)NCCc1sc(-c2cccc(F)c2)nc1C | 53
Nc1nc(Nc2ccc(S(N)(=O)=O)cc2)nn1C(=O)c1c(F)cccc1F | -72*
C=CCN1CC(C(=O)N2CCCN(C)C3(CCN(C)CC3)C2)CC1=O (configuration not stated) | 2
COC(=O)c1c(NCc2cccnc2)c2cccc(Cl)c2[nH]c1=O | 17
CN(C)c1ccc(NC(=O)c2cccs2)cc1 | 38
O=C1N[C@H](Cc2ccccc2)COCc2cnnn2CC[C@@H]1Cc1ccc(-c2ccccc2)cc1 | -19
CSc1sc(C(=O)Nc2cc(C(F)(F)F)cc(C(F)(F)F)c2)c2c1C=CCC2 | -55
Cc1nc(N2CCCCC2)ncc1C(=O)N1CCCC2(CC1)CNC(=O)O2 (configuration not stated) | -23
COc1ccc(-c2nc(C)c(CCNC(=O)C(=O)Nc3ccccc3F)s2)cc1OC | 65
COc1ccc(-c2nc(NCCN3CCOCC3)c3ccccc3n2)cc1 | -58
CC(C)(C)c1nc2ccccc2c2nnc(SCC(=O)c3ccc4c(c3)OCCO4)n12 | 1
c1ccc(-c2nnc(-c3csc(-c4cccnc4)n3)o2)cc1 | 303
COc1ncccc1NS(=O)(=O)NCc1ccccc1 | 7
COC(=O)c1cc2n(n1)CCN(C(=O)[C@@]13CC[C@@](C)(OC1=O)C3(C)C)C2 | 0
Cc1cc(CC(C)Nc2nc(-c3cccnc3)nc3c2CNC3)n[nH]1 (configuration not stated) | 2
COCCn1cnc2cc(C(=O)NCC3(c4ccc(C)cc4)CCOCC3)ccc21 | 3
COC(=O)C(Cc1ccc(OCCn2c(=O)sc3cc(C(=O)c4ccccc4)ccc32)cc1)C(=O)OC | -87*
COc1ccc(CNc2nc(-c3ccc(OC)cc3)nc3ccccc23)cc1 | -42
C=C1SC(Nc2c(C)cccc2C)=NC12CCCCC2 | -81*
O=C(COc1cccc(-n2cnnc2)c1)N1CCOCC1 | -85*
CN(Cc1ccccn1)C(=O)c1cc(-c2cnc(-c3cccc(F)c3)nc2)cn1C | 170
c1cncc(CN2CCOC3(CCNCC3)c3ccccc32)c1 | -6
SMILES | Tg IFNy HTS
COCCN1C(=O)CCc2cc(NC(=O)c3cncc(Br)c3)ccc21 | 1
COc1cccc(CNC(=O)Cn2ncc3c(N4CCC(C)CC4)ncnc32)c1 | -100*
COc1ccc(Cc2nc3ccccc3n2CCCOc2ccccc2OC)cc1OC | -97*
COC(=O)c1cc2n(n1)CCCN(C(=O)c1c(C)nc3sccn13)C2 | 8
COc1ccccc1C(=O)N1CCc2c([nH]c3ccccc23)C1c1ccccc1 (configuration not stated) | 58
O=C(O)CN1CCOC2C(CNC(=O)c3ccco3)CCC21 (configuration not stated) | 4
O=C(Nc1ccc(Cl)cc1)c1c(O)c2cccnc2n(-c2cccc(F)c2)c1=O | -102*
COc1ccccc1NC(=O)Nc1ccc(-c2nc(-c3cc(C)ccc3C)co2)cc1 | -36
Cc1cc(C)cc(NC(=O)C(=O)NCCc2sc(-c3ccc(Cl)cc3)nc2C)c1 | -40
CC(c1ccccc1)N1Cc2c(oc3ccccc3c2=O)N(C(=O)OCc2ccccc2)C1 (configuration not stated) | -10
Cc1ccc(S(=O)(=O)N2CCN(S(=O)(=O)c3cc4c5c(c3)CCN5C(=O)CC4)CC2)cc1 | 9
CN(C)C(=O)NC[C@@H]1CCC[C@]2(CCN(Cc3nccs3)C2)O1 | 10
COc1cccc(-c2nc(Cn3nnc(C(=O)Nc4ccccc4C)c3C)c(C)o2)c1OC | 49
COc1ccc(-c2nc(C(=O)NC(C)CN3CCOCC3)cs2)cc1 (configuration not stated) | 26
O=C1CSCC(=O)N1c1cccc2ccccc12 | 1
Cc1ccccc1NS(=O)(=O)c1ccc2[nH]c(=O)ccc2c1 | 85
c1ccc(CNc2ccc(C3c4ccccc4Oc4ccccc43)cc2)cc1 | -97*
Cc1oc(-c2ccc(NC(=O)c3ccc(Br)o3)cc2)nc1Cn1cccn1 | 69
Cn1cc(S(=O)(=O)Nc2ccccc2N2CCOCC2)c(C(F)(F)F)n1 | -24
Cc1ccc(-c2nc(CCNC(=O)C(=O)Nc3cc(C)ccc3C)cs2)cc1 | 64
O=C(NCC1(Cn2cccn2)CC1)C(=O)N1CCc2ccccc21 | 5
COc1cc(N2CCC3(CC2)C(=O)N(C)CCN3CC(C)C)ncn1 | -50
CC[C@@H](C(=O)O)C1CC[C@H](C)C([C@@H](C)[C@H](O)[C@H](C)C(=O)[C@H](CC)C2O[C@]3(C=C[C@@H](O)[C@]4(CC[C@@](C)(C5CC[C@](O)(CC)[C@H](C)O5)O4)O3)[C@H](C)C[C@@H]2C)O1 (some centres not stated) | -79*!
C=COCCCNc1ncc(-c2ccsc2)c(-c2cnc(OC)nc2OC)n1 | -27
